Records with an inconclusive call do not appear. The source made the active and inactive calls.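 The calls were made as follows, unless noted: active = normalized viability below 100% at a tested concentration; inactive = the rest.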
Columns and labels:
[1] = growth inhibition of DIPG glioma cells, dose response, cell-based, SU-DIPG-XVII, MIPE5.0, CellTiter-Glo, qHTS (AID 1347060; cut-off not given, nearly all actives have AC50 up to about 26 µM;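 also: cells exposed to compound for 48 hours before viability readout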); conditions: SU-DIPG-XVII viability, CellTiter-Glo ATP luminescence
[2] = growth inhibition of DIPG glioma cells, dose response, cell-based, JHH-DIPG-1, MIPE4.0, CellTiter-Glo, qHTS (AID 1347062; cut-off not given, nearly all actives have AC50 up to about 27 µM;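 also: cells exposed to compound for two days before readout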); conditions: JHH-DIPG-1 viability, CellTiter-Glo ATP luminescence
[3] = growth inhibition of DIPG glioma cells, dose response, cell-based, SU-DIPG-XIII, MIPE5.0, CellTiter-Glo, qHTS (AID 1347064; cut-off not given, nearly all actives have AC50 up to about 23 µM;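 also: cells exposed to compound for 48 hours before the viability read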); conditions: SU-DIPG-XIII viability, CellTiter-Glo ATP luminescence
[4] = viability loss in pontine glioma line – cell-based, SU-DIPG-XXV, MIPE5.0, CellTiter-Glo, qHTS, dose response (AID 1347065; cut-off not given, nearly all actives have AC50 up to about 26 µM;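 also: cells exposed to compound for 48 hours before ATP readout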); conditions: CellTiter-Glo ATP luminescence
[5] = JHH-DIPG-1 glioma cell viability, MIPE5.0 library, CellTiter-Glo luminescence, qHTS (AID 1347067; cut-off not given, nearly all actives have AC50 up to about 26 µM;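 also: cells exposed to compound for 48 hours before readout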); conditions: JHH-DIPG-1 glioma viability, CellTiter-Glo ATP luminescence
[6] = SU-DIPG-XXV glioma cell viability, MIPE5.0 library, qHTS (AID 1347068; cut-off not given, nearly all actives have IC50 up to about 30 µM;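 also: cells exposed to compound for 48 hours before viability readout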)
[7] = modifiers of HSF1 nuclear foci, imaging, Selleck Cancer Library (AID 1347162; in the data active = plate-normalised HSF1 focus index below about 0.46); conditions: human cells, at 10 µM; SSMD: measured here: HSF1 foci SSMD mean; cell count: measured here: cell number; plate-normalised HSF1 focus index: stronger effect = lower value
[8] = ovarian cancer cell viability with rucaparib, profiling panel, oncology-focused library, rucaparib conditional (AID 1508598); conditions: patient-derived ovarian cancer cells, CellTiter-Glo viability, 144 h, stronger effect = lower value

Cc1ccc(C(=O)N(CCCN)[C@@H](c2nc3cc(Cl)ccc3c(=O)n2Cc2ccccc2)C(C)C)cc1
-9.79: SSMD [7]
3920: cell count [7]
active: AC50 [1] 16.6 nM | AC50 [2] 13200 nM | AC50 [3] 5900 nM | AC50 [4] 9.34 nM | AC50 [5] 9340 nM | IC50 [6] 16.6 nM | viability ([8]; at 0.000305 µM, OCI-P5x cells, with rucaparib 20 µM, 100% = cells with rucaparib alone) 95.5% | viability ([8]; at 0.00122 µM, OCI-C5x cells, with rucaparib 10 µM, 100% = cells with rucaparib alone) 90.5% | viability ([8]; at 0.00122 µM, OCI-P5x cells, with rucaparib 20 µM, 100% = cells with rucaparib alone) 78.5% | viability ([8]; at 0.00122 µM, OCI-P5x cells, without rucaparib) 81.4% | viability ([8]; at 0.00488 µM, OCI-C5x cells, with rucaparib 10 µM, 100% = cells with rucaparib alone) 44.7% | viability ([8]; at 0.00488 µM, OCI-C5x cells, without rucaparib) 76.6% | viability ([8]; at 0.00488 µM, OCI-P5x cells, with rucaparib 20 µM, 100% = cells with rucaparib alone) 68.7% | viability ([8]; at 0.00488 µM, OCI-P5x cells, without rucaparib) 66.4% | viability ([8]; at 0.0195 µM, OCI-C5x cells, with rucaparib 10 µM, 100% = cells with rucaparib alone) 43.1% | viability ([8]; at 0.0195 µM, OCI-C5x cells, without rucaparib) 55.9% | viability ([8]; at 0.0195 µM, OCI-P5x cells, with rucaparib 20 µM, 100% = cells with rucaparib alone) 51.4% | viability ([8]; at 0.0195 µM, OCI-P5x cells, without rucaparib) 21.1% | viability ([8]; at 0.0781 µM, OCI-C5x cells, with rucaparib 10 µM, 100% = cells with rucaparib alone) 47.4% | viability ([8]; at 0.0781 µM, OCI-C5x cells, without rucaparib) 65.7% | viability ([8]; at 0.0781 µM, OCI-P5x cells, with rucaparib 20 µM, 100% = cells with rucaparib alone) 55.4% | viability ([8]; at 0.0781 µM, OCI-P5x cells, without rucaparib) 24.5% | viability ([8]; at 0.313 µM, OCI-C5x cells, with rucaparib 10 µM, 100% = cells with rucaparib alone) 56.5% | viability ([8]; at 0.313 µM, OCI-C5x cells, without rucaparib) 65.1% | viability ([8]; at 0.313 µM, OCI-P5x cells, with rucaparib 20 µM, 100% = cells with rucaparib alone) 54.8% | viability ([8]; at 0.313 µM, OCI-P5x cells, without rucaparib) 22.4% | viability ([8]; at 1.25 µM, OCI-C5x cells, with rucaparib 10 µM, 100% = cells with rucaparib alone) 50.7% | viability ([8]; at 1.25 µM, OCI-C5x cells, without rucaparib) 61.5% | viability ([8]; at 1.25 µM, OCI-P5x cells, with rucaparib 20 µM, 100% = cells with rucaparib alone) 56.9% | viability ([8]; at 1.25 µM, OCI-P5x cells, without rucaparib) 24.3% | viability ([8]; at 5 µM, OCI-C5x cells, with rucaparib 10 µM, 100% = cells with rucaparib alone) 6.32% | viability ([8]; at 5 µM, OCI-C5x cells, without rucaparib) 47.8% | viability ([8]; at 5 µM, OCI-P5x cells, with rucaparib 20 µM, 100% = cells with rucaparib alone) 26.6% | viability ([8]; at 5 µM, OCI-P5x cells, without rucaparib) 17.1%
inactive: plate-normalised HSF1 focus index [7] 0.497 | viability ([8]; at 0.000305 µM, OCI-C5x cells, with rucaparib 10 µM, 100% = cells with rucaparib alone) 104% | viability ([8]; at 0.000305 µM, OCI-C5x cells, without rucaparib) 109% | viability ([8]; at 0.000305 µM, OCI-P5x cells, without rucaparib) 101% | viability ([8]; at 0.00122 µM, OCI-C5x cells, without rucaparib) 116%

— PubChem BioAssay
